Screening results deposited in PubChem BioAssay by National Center for Advancing Translational Sciences (NCATS).
LASV entry inh: qHTS for Inhibitors of binding or entry into cells for Lassa Virus | Lassa virus pseudotype entry inhibition, cell reporter | Potency, µM (titrated, usually from 37.9 µM), actives largely listed as inhibitors | hit rate 1.2% among 300,000; calls by dose curve; tested in HEK293 cells; further: nearly all actives have a fitted effect of over 50% in size
MARV entry inh: qHTS for inhibitors of binding or entry into cells for Marburg Virus. Potency, µM (series often up to 37.8 µM), usual class: inhibitors. AID 540276, 2011. Marburg virus pseudotyped entry inhibition, cell reporter. hit rate 1.8% among 300,000; calls by dose curve; tested in HEK293 cells
Vaccinia Venus: qHTS for Stage-Specific Inhibitors of Vaccinia Orthopoxvirus: Venus Reporter Primary qHTS; Vaccinia virus Venus reporter expression, fluorescence; Potency, µM (doses to about 36.5 µM), most hits filed as inhibitors; hit rate 0.46% among 330,000; calls by dose curve; tested in A549 cells; further: nearly all actives have a fitted effect of over 30% in size
FMDV antiviral: High Throughput Screening for Foot and Mouth Disease Virus Antivirals. AID 1159524, 2015. Potency, µM (doses to about 57.9 µM), usual class: inhibitors. FMDV antiviral cell-based qHTS. hit rate 1.2% among 410,000; calls by dose curve; tested in HEK293T cells; further: read-out not given here; nearly all actives have a fitted effect of over 45% in size
VACV mCherry inh: qHTS for Stage-Specific Inhibitors of Vaccinia Orthopoxvirus: mCherry Reporter Primary qHTS | Potency, µM (highest dose often 36.5 µM), actives largely listed as inhibitors | Vaccinia virus mCherry reporter infection, fluorescence | AID 720579, 2013 | hit rate 0.63% among 310,000; calls by dose curve; tested in A549 cells; further: nearly all actives have a fitted effect of over 35% in size
HCMV antiviral: qHTS Assay for inhibitors of the human cytomegalovirus (HCMV). HFF cells, HCMV-luciferase reporter, 72 h; stronger effect = lower value. activity change, negative = inhibition, % at 57.5 µM. hit rate 4.5% among 410,000. AID 1259415, 2018; in the data active means activity change below about -60%; inconclusive means no clear call, values can overlap the other calls; inactive means above about -39%
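After 16 h attachment at 37C, HFF cells received test compound and HCMV-luciferase (1 PFU/cell); reporter luminescence read 72 h later, data normalized against buffer-only and known inhibitor Salinomycin.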
Numbers stand for hits; n = inactive; u = inconclusive; x = no result shown; + = active, no number; [ ] = another dose, or the depositor's remark. Only some compounds are listed: those with a hit (about 6.5% of all), similar ones and a draw of the others.

SMILES	LASV entry inh	MARV entry inh	Vaccinia Venus	FMDV antiviral	VACV mCherry inh	HCMV antiviral
COc1cc(C(=O)/C=C/c2cccnc2)c([N+](=O)[O-])cc1OC	x	x	11µM	14µM	13µM	-100
Cc1cc(N2CCN(C)CC2)nc2ccc(NC(=O)c3ccc4c(c3)OCO4)cc12	16µM	4.1µM	u	n	u	n
COc1ccc(Nc2cc(Nc3ccc(OC)cc3)ncn2)cc1	n	n	n	n	n	n
CNc1nc(N)c([N+](=O)[O-])c(NC2CCCCC2)n1	u	n	n	n	n	n
C(/C=C/c1ccccc1)=N/N1CCN(c2ccccc2)CC1	n	u	x	n	x	-100.6
O=C(C=Cc1ccccc1)c1cc(Br)ccc1O	u	n	n	u	n	n
COc1ccc(Cl)cc1NC(=O)C1CCN(S(=O)(=O)c2ccc3c(c2)CCCN3C(=O)C2CCC2)CC1	n	x	n	n	n	n
Cc1ccc(-n2c(=O)c3c(c4cc(C)ccc4n3C)n(CC(=O)Nc3c(C)cccc3C)c2=O)cc1	n	x	n	n	n	n
CC(=O)c1cccc(-c2cnc3ccc(-c4cccc(CO)c4)nn23)c1	x	x	x	x	x	-95
O=C(CCl)N1CCN2C(=O)c3ccccc3C12c1ccc(Cl)cc1 (stereo unspecified)	n	u	n	10µM	n	-115
c1ccc(Nc2nc3ccccc3n3nnnc23)cc1	x	x	n	n	n	n
CN(C)CC1CC/C(=C\c2ccc(O)cc2)C1=O (stereo unspecified)	11µM	u	n	u	u	-76
CC1=C(C(N)=O)N2C(=O)[C@@H](NC(=O)Cc3ccccc3)C2SC1 (stereo partly specified)	x	x	x	n	x	x
COc1cc(NC(=O)c2ccccc2)c(OC)cc1NC(=O)CN1CCN(c2ccccn2)CC1	u	u	n	u	x	n
COc1ccc(/C=C/C(=O)c2ccc3c4c(cccc24)CC3)cc1	u	n	u	n	u	n
COc1ccccc1N/C(N)=N/c1nc(CSc2ccc(C)cc2)cc(=O)[nH]1	n	u	n	u	u	u
COc1ccc2c(c1)C=C/C2=C\c1ccc(N(C)C)cc1	x	x	n	x	n	x
Cc1ccc(-c2csc3ncnc(NS(=O)(=O)c4ccc(Cl)cc4)c23)cc1	u	n	n	n	n	u
C=CS(=O)(=O)N(Cc1ccccc1Br)[C@H](CO)Cc1ccccc1	x	x	1.1µM	u	u	n
CC(C)CCC(C)N=Cc1c(O)n(Cc2ccccc2)c(=O)c2ccccc12 (stereo unspecified)	n	13µM	n	n	x	n
CCc1ccc(S(=O)(=O)NCc2ccc3c(c2)CCN3C(=O)c2ccc(C)cc2)cc1	u	x	n	u	n	n
CC(=O)N1CCN(c2ccc(NCc3ccc(-c4ccc(Br)cc4)o3)cc2)CC1	x	x	x	u	x	-80
CC(C)c1ccccc1NC(=O)COC(=O)CCN1C(=O)/C(=C\C=C\c2ccccc2)SC1=S	u	u	n	u	n	-86
O=C1NC(=O)C(=Cc2ccc(-c3ccc(S(=O)(=O)N4CCOCC4)cc3)o2)C(=O)N1	x	x	n	u	n	n
COc1cc2nc(N3CCCN(C)CC3)nc(Nc3ccncc3)c2cc1OC	x	x	u	x	n	x
SMILES	LASV entry inh	MARV entry inh	Vaccinia Venus	FMDV antiviral	VACV mCherry inh	HCMV antiviral
CCOc1ccc(CNC(=O)Cn2cc3c(n2)-c2c(oc(C(=O)N4CCOCC4)c2C)CC3)cc1	n	x	n	n	n	-63.2
CCC[C@H]1[C@@H](NS(=O)(=O)c2cn(C)cn2)CC[C@@]23CCCN2C(=O)CCC[C@@H]13	x	x	x	x	x	n
O=C(NCCC(F)(F)F)C1=CN2CCN(Cc3cccc(Cl)c3)C(=O)N=C2O1	x	x	x	x	x	n
CSc1ccc(/C=N/NC(=O)c2ccc(C)c(C)c2)cc1	u	n	n	n	n	n
COC(=O)c1cc(NC(=O)C(C)c2ccc(CC(C)C)cc2)ccc1O (stereo unspecified)	u	u	n	n	u	-79.4
CCn1cc(C(=O)N(C)c2cc(C)ccc2OC)c2cc(OC)c(OC)cc2c1=O	x	x	x	n	x	x
CC(C)Cc1nc(N2CCN(C(=O)c3ccccc3)CC2)c(C#N)c2c1CCC2	6.51µM	u	x	u	x	u
CCCOc1ccc(/C(O)=C2\C(=O)C(=O)N(CCN(C)C)[C@H]2c2ccncc2)cc1	x	n	x	x	x	x
COc1cc2c(cc1OC)CN(C(=O)CSc1ccccc1C)CC2	n	n	n	u	n	n
CC(=O)c1c(C)n(-c2cccc(Cl)c2)c2ccc(O)cc12	n	u	u	n	u	-68
CCn1ccnc1CN(C)Cc1cn(C)nc1-c1ccccc1F	n	n	n	n	n	u
O=C(N=c1ccn(-c2nc3ccccc3nc2NS(=O)(=O)c2ccccc2)cc1)c1cccs1	n	u	n	n	n	n
Cc1ccc(C)c(S(=O)(=O)NCC(c2ccco2)S(=O)(=O)c2ccc(F)cc2)c1 (stereo unspecified)	u	x	n[7.34 µM]	n	n[7.34 µM]	n
CCNC(=O)c1cc2c(=O)n3cccc(C)c3nc2n(CCc2ccccc2)c1=N	n	n	n	n	n	-102.9
CCOC(=O)c1cccn1C1C(=O)N(Cc2ccc(C(F)(F)F)cc2)c2ccc(F)cc21 (stereo unspecified)	x	x	x	x	x	n
O=C(CCN1C(=O)/C(=C/c2ccccc2Cl)SC1=S)NCCc1ccc(O)cc1	x	x	x	n	x	-101
CN1CCN(c2ccc(NC(=O)c3cc4ccccc4o3)cc2)CC1	x	x	x	n	x	n
COc1cc(/C=C/C(=O)c2c(O)cc(C)oc2=O)cc(OC)c1O	n	n	n	14.1µM	n	-67.5
CC(C)[C@H]1COCCS(=O)(=O)N1Cc1cccc(Cl)c1	x	x	n	n	n	n
Cn1c(=O)c2ncn(CC(=O)Nc3ccc(N4CCOCC4)cc3)c2n(C)c1=O	n	n	x	n	x	n
CC(=O)Nc1nc(C)c(-c2csc(Nc3ccc(O)cc3)n2)s1	u	4.6µM	x	n	x	x
O=C(CN1c2ccccc2Sc2ccccc21)N/N=C/c1ccc([N+](=O)[O-])cc1	u	8.9µM	u	n	n	n
O=C(Nc1cccc([N+](=O)[O-])c1)c1ccc2c(c1)OCCO2	u	u	n	n	n	-107.1
Cc1ccc2nc(NC(=O)C3CCN(S(=O)(=O)c4cccc5nsnc45)CC3)sc2c1	u	u	n	u	n	-85
CC(C)(C)NCC(O)c1ccc(O)c(CO)c1 (stereo unspecified)	u	u	n	n	n	x
COc1ccccc1Nc1c2ccccc2nc2ccccc12	u	u	u	u	11.2µM	-98.7
Cc1ccccc1OCc1nc2ccccc2c(=O)n1/N=C/c1c[nH]c2ccccc12	u	n	n	n	n	n
Cc1coc2c1C(=O)C(=O)c1c-2ccc2c(C)cccc12	x	x	7.08µM	u	u	x
CCC(=O)Nc1ccc2nc(SCCOc3ccc(C)cc3OC)sc2c1	n	u	n	n	n	n
C=C1NN(C(C)C(=O)O)C(=O)N1c1ccc(OCc2ccccc2)cc1 (stereo unspecified)	x	x	n	x	n	x
